Most compounds without a hit are left out; they make up all but 2.6% or so of the library.
Mcl1-Noxa inh = disrupts binding of human Mcl-1 to Noxa peptide; TR-FRET Mcl-1/Noxa peptide binding, 2 h; inhibition, % at 21.7 µM; 220,000 tested, 1.5% active;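 active = compounds that cut the protein-peptide binding signal by more than 50% relative to plate controls in a single-dose test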;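 also: His-tagged Mcl-1 with rhodamine Noxa BH3 peptide and terbium anti-His antibody; 0% = Mcl-1 plus Noxa peptide wells and 100% = peptide-only wells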
Mcl1-Bid inh = Mcl-1/Bid interaction inhibition; inhibition, % at 21.7 µM; TR-FRET Mcl-1/Bid-Dy647 peptide binding, 1536-well; Q07820; 220,000 tested, 0.97% active;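 active = compounds that cut the binding signal by more than half at the single screening dose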;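 also: His-tagged Mcl-1 with europium anti-His antibody binding Bid BH3 peptide; 0% = Mcl-1 plus peptide wells and 100% = peptide-only wells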
eIF4E-4G inh = inhibitors of eIF4E and eIF4G interaction in translation initiation; P63073+Q04637; TR-FRET eIF4E-eIF4GI(517-606) binding, 2 h; inhibition, % at 21.7 µM; 220,000 tested, 0.37% active; AID 782;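 active = inhibition above about 30%, limit read from the data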;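 also: 0% = full FRET control wells and 100% = background wells lacking eIF4GI fragment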
Target sequence (P63073 whole entry, looked up, the tested form may be a part): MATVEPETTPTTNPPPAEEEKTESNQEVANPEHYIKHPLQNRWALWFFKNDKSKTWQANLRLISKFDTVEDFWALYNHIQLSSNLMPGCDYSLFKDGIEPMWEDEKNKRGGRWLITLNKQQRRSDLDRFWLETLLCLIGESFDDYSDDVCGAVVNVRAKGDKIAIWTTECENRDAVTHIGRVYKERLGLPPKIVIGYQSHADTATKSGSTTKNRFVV
Target sequence (Q04637 whole entry, looked up, the tested form may be a part): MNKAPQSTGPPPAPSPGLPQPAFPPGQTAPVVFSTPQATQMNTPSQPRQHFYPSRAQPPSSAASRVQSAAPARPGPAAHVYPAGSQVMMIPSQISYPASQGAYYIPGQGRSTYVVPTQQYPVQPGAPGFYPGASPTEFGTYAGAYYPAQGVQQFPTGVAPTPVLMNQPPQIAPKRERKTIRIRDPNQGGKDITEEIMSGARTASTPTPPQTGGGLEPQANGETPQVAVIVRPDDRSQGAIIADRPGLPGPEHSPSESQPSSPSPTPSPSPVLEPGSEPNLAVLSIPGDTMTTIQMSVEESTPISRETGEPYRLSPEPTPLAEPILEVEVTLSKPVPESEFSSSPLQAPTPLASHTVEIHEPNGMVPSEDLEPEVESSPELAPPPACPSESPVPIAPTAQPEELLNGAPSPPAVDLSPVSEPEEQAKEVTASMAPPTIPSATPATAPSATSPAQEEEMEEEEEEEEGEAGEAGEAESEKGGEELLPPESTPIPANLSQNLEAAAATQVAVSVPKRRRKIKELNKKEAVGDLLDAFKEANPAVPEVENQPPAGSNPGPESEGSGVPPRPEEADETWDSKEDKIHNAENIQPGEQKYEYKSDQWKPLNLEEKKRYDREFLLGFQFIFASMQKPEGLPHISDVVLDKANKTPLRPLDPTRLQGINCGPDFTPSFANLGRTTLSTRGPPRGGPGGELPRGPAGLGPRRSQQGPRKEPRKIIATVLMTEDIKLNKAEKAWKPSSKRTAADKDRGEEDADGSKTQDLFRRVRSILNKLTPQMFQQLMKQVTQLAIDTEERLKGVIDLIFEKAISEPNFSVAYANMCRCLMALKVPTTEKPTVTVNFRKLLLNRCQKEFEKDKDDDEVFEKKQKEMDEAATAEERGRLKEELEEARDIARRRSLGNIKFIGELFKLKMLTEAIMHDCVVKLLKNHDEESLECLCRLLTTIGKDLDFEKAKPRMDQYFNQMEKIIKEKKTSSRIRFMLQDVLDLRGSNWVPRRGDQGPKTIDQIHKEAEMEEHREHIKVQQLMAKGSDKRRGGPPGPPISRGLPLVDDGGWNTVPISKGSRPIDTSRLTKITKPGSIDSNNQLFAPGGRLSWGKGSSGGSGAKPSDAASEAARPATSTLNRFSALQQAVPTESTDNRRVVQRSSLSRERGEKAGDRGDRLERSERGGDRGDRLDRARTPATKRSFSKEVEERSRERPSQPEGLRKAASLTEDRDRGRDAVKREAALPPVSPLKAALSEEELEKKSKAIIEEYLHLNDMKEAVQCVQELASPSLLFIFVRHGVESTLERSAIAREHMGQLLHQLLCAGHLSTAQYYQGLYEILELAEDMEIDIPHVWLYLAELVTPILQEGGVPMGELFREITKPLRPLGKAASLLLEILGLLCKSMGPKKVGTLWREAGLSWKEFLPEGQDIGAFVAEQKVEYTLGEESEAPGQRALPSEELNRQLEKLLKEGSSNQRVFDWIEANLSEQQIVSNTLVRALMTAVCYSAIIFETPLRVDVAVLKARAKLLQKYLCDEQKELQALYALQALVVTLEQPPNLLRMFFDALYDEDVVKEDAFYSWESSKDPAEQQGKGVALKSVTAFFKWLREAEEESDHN
14-3-3 Bad inh = disrupts binding of bovine 14-3-3 zeta to phospho-Bad peptide | TR-FRET 14-3-3zeta/Dy647-pBad peptide displacement, 1 h | inhibition, % at 21.7 µM | 220,000 tested, 0.71% active | P63103;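 active = inhibition above about 70%, limit read from the data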;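 also: 0% = full 14-3-3 plus peptide FRET controls and 100% = background without 14-3-3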
MCL1-BIM inh = disrupts human MCL1 binding to BIM-BH3 peptide; inhibition, % at 10.9 µM; GST-MCL1 / FITC-Bim-BH3 fluorescence polarization; Q07820; 320,000 tested, 0.68% active;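 active = inhibition above the mean inhibition of all tested compounds plus 3 SD, set per campaign, cut at about 40% in these data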;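 also: 0% = DMSO wells and 100% = unlabeled Bim-BH3 peptide control; higher means more loss of mP so more displacement of Bim peptide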
Mcl-1 Bim block = human Bim-Mcl-1 interaction inhibition | Bead-based flow cytometry, Bim peptide-Mcl-1 binding | inhibition, % at 10 µM | 190,000 tested, 0.1% active | AID 1009; in the data active = inhibition above about 40%;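 also: 0% = no compound tracer wells and 100% = peptide blocker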
* hit, by the source's call; ! = repeats disagree; [ ] = another dose, or the depositor's remark.

Results for N=c1oc2cc(O)ccc2cc1C(=O)Nc1nc2ccccc2s1 ?
Mcl1-Noxa inh: 100*; Mcl1-Bid inh: 72*; eIF4E-4G inh: -12; 14-3-3 Bad inh: 26; MCL1-BIM inh: -24; Mcl-1 Bim block: 0

How did Nc1cc(=O)[nH]c(SCC(=O)N2CCCc3ccccc32)n1 do in these assays?
Mcl1-Noxa inh: -16; Mcl1-Bid inh: -20; eIF4E-4G inh: 5; 14-3-3 Bad inh: 0; MCL1-BIM inh: 1; Mcl-1 Bim block: 2

How did COC(=O)C1=C(C)NC2=C(C1c1ccc(O)cc1)S(=O)(=O)c1ccccc12 (configuration not stated) do in these assays?
Mcl1-Noxa inh: -3; Mcl1-Bid inh: -11; eIF4E-4G inh: 3; 14-3-3 Bad inh: 0; MCL1-BIM inh: 8; Mcl-1 Bim block: 0

What do the screens show for `CCN1CCN(C(=O)c2ccc(COc3cccc(Cl)c3)o2)CC1`?
MCL1-BIM inh: 13

What do the screens show for `N#CC1=C(S)N(c2ccccc2)C(c2ccc(-c3cc(Cl)ccc3Cl)o2)NC1=O` (configuration not stated)?
Mcl1-Noxa inh: 76*; Mcl1-Bid inh: -32; eIF4E-4G inh: -6; 14-3-3 Bad inh: -11; MCL1-BIM inh: -8; Mcl-1 Bim block: -4

How did CCN(CC)S(=O)(=O)c1ccc(NC(=O)c2cccc3c2C(=O)N(CCOC)C3)cc1 do in these assays?
Mcl1-Noxa inh: 12; Mcl1-Bid inh: -24; eIF4E-4G inh: 8; 14-3-3 Bad inh: 84*[fluorescence artefact?]; MCL1-BIM inh: 7; Mcl-1 Bim block: -4

Results for C=CCOC(=O)C1=C[C@H](c2ccc(Br)cc2)C[C@H](OCc2ccc(CO)cc2)O1 ?
MCL1-BIM inh: -4

What do the screens show for `CCOC(=O)c1c(CSc2cccs2)n(C)c2cc(Br)c(O)c(CN(C)C)c12`?
Mcl1-Noxa inh: 42; Mcl1-Bid inh: -43; eIF4E-4G inh: 2; 14-3-3 Bad inh: -1; MCL1-BIM inh: 10; Mcl-1 Bim block: 1

Results for COc1ccc(CNC(=O)C2CCC(=O)N(CCCN3CCCC3=O)C2)c(OC)c1 (configuration not stated) ?
MCL1-BIM inh: -3

What do the screens show for `Oc1ccc2cccnc2c1`?
Mcl1-Noxa inh: 4; Mcl1-Bid inh: -2; eIF4E-4G inh: -5; 14-3-3 Bad inh: 10; MCL1-BIM inh: 45*; Mcl-1 Bim block: -4

Results for O=C(Nc1cc(Cl)cc(Cl)c1)C(c1ccccc1)N1CCCCC1 (configuration not stated) ?
Mcl1-Noxa inh: -7; Mcl1-Bid inh: -7; eIF4E-4G inh: 1; 14-3-3 Bad inh: -9; MCL1-BIM inh: 4; Mcl-1 Bim block: -2

What do the screens show for `Cc1ccc(CN2C(=O)N/C(=C\c3ccc(-c4ccc(C(=O)O)cc4C)o3)C2=O)cc1`?
Mcl1-Noxa inh: 57*; Mcl1-Bid inh: -16; eIF4E-4G inh: 10; 14-3-3 Bad inh: 19; MCL1-BIM inh: 24

How did Cc1ccc(-n2c(-c3ccc(Cl)cc3)c[n+]3c2CCC3)cc1 do in these assays?
Mcl1-Noxa inh: 5; Mcl1-Bid inh: -14; eIF4E-4G inh: 94*; 14-3-3 Bad inh: -1; MCL1-BIM inh: 5

How did c1ccc2[nH]c(SN3CCOCC3)nc2c1 do in these assays?
Mcl1-Noxa inh: 9; Mcl1-Bid inh: 9; eIF4E-4G inh: 44*[fluorescence artefact?]; 14-3-3 Bad inh: 13; Mcl-1 Bim block: -2

What do the screens show for `N/C(=N\N=C/c1ccc(Br)cc1)N/N=C\c1ccc(Br)cc1`?
Mcl1-Noxa inh: 8; Mcl1-Bid inh: -10; eIF4E-4G inh: 6; 14-3-3 Bad inh: 0; MCL1-BIM inh: 4; Mcl-1 Bim block: 40*

What do the screens show for `Cc1ccc(S(=O)(=O)CCNC(=O)Cc2ccccc2)cc1`?
Mcl1-Noxa inh: -2; Mcl1-Bid inh: 96*; eIF4E-4G inh: 2; 14-3-3 Bad inh: 0; MCL1-BIM inh: -1; Mcl-1 Bim block: -2

What do the screens show for `Cc1ccc(NS(=O)(=O)c2c(C)noc2C)cc1`?
MCL1-BIM inh: 2

What do the screens show for `O[C@@H]1CN(Cc2ccc(-n3cccn3)cc2)CC[C@H]1N1CCN(c2ccccc2F)CC1`?
MCL1-BIM inh: 2

What do the screens show for `O=C(Nc1ccc2sccc2c1)c1ccc(Cl)s1`?
Mcl1-Noxa inh: 7; Mcl1-Bid inh: 82*; eIF4E-4G inh: 6; 14-3-3 Bad inh: 11; MCL1-BIM inh: 4; Mcl-1 Bim block: -2

How did Cc1ccc(NC(=O)NNC(=O)CN2C(=O)COc3ccccc32)cc1 do in these assays?
MCL1-BIM inh: 4

What do the screens show for `CCN(c1ccc(NC(=O)COC(=O)c2ccc(C)s2)cc1)C(C)C`?
Mcl1-Noxa inh: 63*; Mcl1-Bid inh: -8; eIF4E-4G inh: 10; 14-3-3 Bad inh: 2; MCL1-BIM inh: -6; Mcl-1 Bim block: -1

Results for Cn1c2c(c(=O)[nH]c1=O)C(c1cccc(O)c1)C1=C(N2)c2ccccc2C1=O (configuration not stated) ?
Mcl1-Noxa inh: 36; Mcl1-Bid inh: -87; eIF4E-4G inh: -1; 14-3-3 Bad inh: -24; Mcl-1 Bim block: 0

Results for CN(Cc1nc2ccccc2c(=O)[nH]1)C(=O)c1cc(C2CC2)nn1-c1ccccc1 ?
MCL1-BIM inh: -4

Results for CC1COC(Cn2c3ccccc3c3ccccc32)O1 (configuration not stated) ?
Mcl1-Noxa inh: 18; Mcl1-Bid inh: 61*; eIF4E-4G inh: 7; 14-3-3 Bad inh: 16; MCL1-BIM inh: 2

Results for Cc1c(C(=O)N2CCCCC2)nn(-c2ccc(Cl)cc2)c(=O)c1C#N ?
Mcl1-Noxa inh: 9; Mcl1-Bid inh: 11; eIF4E-4G inh: 43*; 14-3-3 Bad inh: 17; MCL1-BIM inh: 9; Mcl-1 Bim block: -3

Results for Cc1cccc(CN2C(=O)/C(=C\c3ccc(C(=O)NCCN4CCOCC4)cc3)Sc3ccccc32)c1 ?
MCL1-BIM inh: 2

Results for COc1ccc(-n2c(N)c(-c3nc4ccccc4n3C)sc2=S)cc1 ?
Mcl1-Noxa inh: 89*; Mcl1-Bid inh: -7; eIF4E-4G inh: -3; 14-3-3 Bad inh: 7; MCL1-BIM inh: 2; Mcl-1 Bim block: -3

High-throughput results: PubChem, several laboratories
